# Compound activity: PubChem BioAssay, National Center for Advancing Translational Sciences (NCATS)
# Shown are actives, neighbours in structure and some others; about 6.9% of the full set was active somewhere.
# MCF10A rerep – DNA re-replication induction in MCF 10a cells | MCF 10A DNA re-replication, Hoechst nuclear intensity, 48 h | actives 2.9% (n = 350,000) | Potency, µM (highest dose often 46.1 µM), without a hit: at the top dose activity, positive = re-replication, usual class: activators; further: potency means the concentration at half of the fitted maximal effect; % of control where 0% means no effect; nearly all actives have a fitted effect of over 50% in size
# SW480 rereplic – induces DNA re-replication in SW480 colon adenocarcinoma cells. actives 1.8% (n = 340,000). SW480 DNA re-replication, Hoechst DNA content imaging, 48 h. Potency, µM (titrated, usually from 46.1 µM), without a hit: at the top dose re-replication activation, actives largely listed as activators; further: potency means the concentration at half of the fitted maximal effect; % of control where 0% means no effect; nearly all actives have a fitted effect of over 55% in size
#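 Hoechst fluorescence of nuclei (405 nm excitation, 500-530 nm emission) measured by plate-scanning imager after 48 hr compound exposure at 37 C; re-replication scored as increased number of nuclei with elevated intensity.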
# IL1B secr inh – blocks inflammasome-driven IL-1 beta release; THP-1 LPS/ATP IL-1B secretion, AlphaLISA, 16 h; active compounds read low; activity change, % at 57.5 µM; actives 4.7% (n = 360,000); AID 743279; in the data active means activity change below about -50%; inconclusive means mostly about -30% to -49%; further: on the % scale 0 is the no-effect control and ±100 the full control effect
#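 THP-1 cells pretreated 1 hr with compounds (up to 57.5 uM final), then stimulated with LPS (250 ng/mL final) plus ATP (1.25 mM final); secreted IL-1B measured by AlphaLISA after 16 hr, decreased signal indicating inhibition.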
# Giardia killer – Giardia lamblia killing. actives 0.15% (n = 340,000). Giardia lamblia trophozoite viability. AID 540267. activity change, % at 7.66 µM, hits read low; in the data active means activity change below about -80%; inconclusive means between about -30% and that limit;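 further: parasites exposed to compound for two days anaerobically before the ATP read; on the % scale 0 is the no-effect control and ±100 the full control effect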
#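 Compounds were tested on trophozoites seeded at 100 cells/well and held 48 hrs at 37 deg C anaerobically. An ATP-based luminescent kit measured the remaining live cells.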
# Vif-A3G inh – blocks the Vif interaction with human APOBEC3G | Q9HC16 | HeLa A3G-eYFP + Vif (tagged APOBEC3G with the HIV-1 protein that degrades it), YFP fluorescence, overnight | Potency, µM (highest dose often 46.1 µM), for the others: top-dose activity, negative = active, most hits filed as inhibitors | actives 0.076% (n = 410,000); further: potency means the concentration at half of the fitted maximal effect; on the % scale 0 is the no-effect control and ±100 the full control effect; nearly all actives have a fitted effect of over 60% in size
# Target sequence (Q9HC16 whole entry, looked up): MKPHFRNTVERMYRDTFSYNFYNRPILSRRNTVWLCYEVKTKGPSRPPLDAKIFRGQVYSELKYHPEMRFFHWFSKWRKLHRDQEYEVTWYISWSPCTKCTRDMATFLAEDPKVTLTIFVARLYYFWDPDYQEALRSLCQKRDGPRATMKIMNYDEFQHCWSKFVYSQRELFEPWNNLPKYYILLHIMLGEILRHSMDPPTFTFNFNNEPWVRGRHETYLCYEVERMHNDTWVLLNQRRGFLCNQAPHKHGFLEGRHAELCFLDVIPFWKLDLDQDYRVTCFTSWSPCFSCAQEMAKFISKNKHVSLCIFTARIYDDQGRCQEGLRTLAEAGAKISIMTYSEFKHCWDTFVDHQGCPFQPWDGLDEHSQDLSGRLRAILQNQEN
#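 Read-out is eYFP fluorescence (Ex 488/Em 500-530) from Vif-expressing HeLa A3G-eYFP cells; more signal means A3G escaped Vif-mediated degradation. Cells plated overnight, compound pinned in, incubated overnight at 37 deg C.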
# Vif-A3F inh – blocks the Vif interaction with APOBEC3F; AID 602313; actives 0.2% (n = 390,000); Potency, µM (doses to about 46.1 µM), for the others: top-dose activity, negative = active; HeLa A3F-eYFP + Vif (tagged APOBEC3F with the HIV-1 protein that degrades it), YFP fluorescence increase; further: potency means the concentration at half of the fitted maximal effect; % of control where 0% means no effect; nearly all actives have a fitted effect of over 65% in size
#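 Fluorescence increase (Ex 488/Em 500-530) after overnight compound treatment at 37 deg C flags inhibition of Vif-driven A3F-eYFP loss in stable HeLa A3F-eYFP/Vif cells seeded overnight beforehand.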
# The depositor's hits bear a star; i = inactive; ? = inconclusive; nt = no result shown; [ ] = remark or other dose. Unless noted, the call rests on the fitted dose curve; in most records, active means well fitted curve in the direction sought with a large enough effect; inconclusive means small, poorly fitted or top-dose-only effect, or another doubt; inactive means no such curve, though single readings can be large; an effect the other way counts as inactive or inconclusive.
SMILES,MCF10A rerep,SW480 rereplic,IL1B secr inh,Giardia killer,Vif-A3G inh,Vif-A3F inh
Cc1ccc(NC(=O)C(C)Sc2nc(-c3ccccc3)c(C#N)c(=O)[nH]2)c(C)c1 (configuration not stated),nt,nt,nt,nt,2.9%,-7.3%
CN(C)c1ccc(NC2=C(Cl)C(=O)c3ccccc3C2=O)cc1,4.11µM*,2.91µM*,-99.6*,-2.2,6.3%,0.1%
COc1cc2ccccc2cc1C(=O)OCC(=O)Nc1ccc(Br)cc1,nt,nt,nt,nt,-13.9%,nt
Cc1cc(C)c2cc(CN(CC3CCCO3)C(=S)NCc3ccco3)c(=O)[nH]c2c1 (configuration not stated),8.0%,1.5%,?,29.7,0.1%,-6.2%
C=CCN=c1scc(-c2ccc(F)cc2)n1/N=C/c1ccccn1,?,3.9%,?,-16.3,-5.5%,?
CCCn1c(=O)c(C(=O)NCc2ccccc2Cl)c(O)c2ccccc21,?,-10.1%,37.5,18.9,1.7%,-11.5%
Nc1c(Cl)ncnc1N/N=C/c1ccnc2ccccc12,13.9%,17.1%,-5.8,33.0,-4.6%,-5.5%
CCN(CC)c1ccc(CNc2ccc3c(c2)ncn3CC)cc1,16.8%,?,-96.0*,-12.8,2.6%,1.5%
COc1ccc2[nH]c3c(c2c1)CCNC3C1CC=C(C)CC1 (configuration not stated),0.581µM*,?,-25.7,9.9,?,2.9%
Cc1ccccc1Cn1c(=O)n(CCCCC(=O)NCc2ccc3c(c2)OCO3)c(=O)c2ccccc21,nt,nt,nt,nt,?,-14.5%
CCOC(=O)c1cccc(NC(=O)N2CC=C(c3c[nH]c4ccccc34)CC2)c1,nt,nt,nt,nt,?,5.01µM*
CCOC(=O)N1CCN(Cc2nc3cc(NC(=O)c4ccc([N+](=O)[O-])cc4)ccc3n2C(C)C)CC1,nt,nt,nt,nt,-20.2%,-0.8%
COC(=O)CCNC(=O)NC(CCC(C)C)c1c(-n2cccc2)sc2c1CCN(C)C2 (configuration not stated),nt,nt,nt,nt,12.4%,-5.5%
CCOc1ccc2c(C)c(Cl)c(=O)oc2c1,-8.9%,-3.4%,17.1,5.8,1.4%,5.3%
Cc1ccc(-n2sc3ccccc3c2=O)cc1S(=O)(=O)N1CCCCC1,16.4µM*,?,-105.6*,-8.9,-2.7%,?
CCCN1C(=O)c2ccccc2NC1c1ccc(OC)c(COc2ccc([N+](=O)[O-])c(C)c2)c1 (configuration not stated),nt,nt,nt,1.6,-0.4%,nt
Cc1ccc(NC(=O)CN2C(=O)c3ccccc3Sc3ncccc32)c(C)c1,nt,nt,nt,nt,1.0%,0.8%
Cc1nn(-c2ccccc2)c2c1C(c1ccncc1)C(C#N)=C(N)O2 (configuration not stated),0.5%,3.0%,19.9,-8.0,-0.3%,-14.1%
O=C(CN1CCc2ccccc2C1)NC1CCCC1,7.7%,18.4µM*,5.3,-13.8,1.6%,0.9%
COc1ccc(C(CCNCc2ccc(OC(C)C)cc2)C(C)C)cc1 (configuration not stated),-11.6%,18.6%,nt,-9.4,0.3%,-5.4%
Cc1ccccc1N/N=C/c1c(C)nc2ccccn12,16.4µM*,14.2%,0.0,-25.8,-5.4%,4.2%
CCOC(=O)c1cc(-c2ccccc2)n(CCC(=O)NCCc2ccc(C)cc2)c1C,nt,nt,nt,nt,0.3%,-11.7%
COc1ccc(NCc2nc3ccccc3n2CCOc2ccccc2C)cc1,nt,nt,nt,nt,-0.6%,5.1%
CC(C)OCCCNC(=O)CCCN1C(=O)CCn2nc(-c3cccn3C)cc21,nt,nt,nt,nt,1.9%,4.0%
Cc1cc(N2CCN(c3cccc(C)c3C)CC2)n2cnnc2n1,nt,nt,nt,nt,4.4%,0.3%
SMILES,MCF10A rerep,SW480 rereplic,IL1B secr inh,Giardia killer,Vif-A3G inh,Vif-A3F inh
CC1CCCN(c2ccc([N+](=O)[O-])cc2C(=O)c2ccccc2)C1 (configuration not stated),?,4.11µM*,90.3,-19.9,?,-8.9%
CCN(CC)c1nc(Nc2ccccc2)nc(Oc2ccc(C(=O)OC)cc2)n1,?,20.6µM*,0.0,-11.9,-1.1%,-0.8%
CCOC(=O)c1c(NC(=O)CCS(=O)(=O)c2ccccc2)sc2c1CCN(C(C)C)C2,?,?,-79.9*,9.5,0.3%,1.8%
Fc1cccc(/C=N/Nc2ncnc3nc[nH]c23)c1,?,-8.2%,-97.5*,-27.4,-6.5%,-2.2%
Cc1cc(/C=C(\C#N)C(=O)Nc2ccccc2)c(C)n1-c1ccc(F)cc1,nt,nt,nt,nt,-2.2%,-1.2%
Brc1ccc(-c2ccc(/C=N/Nc3nncc(-c4ccccc4)n3)o2)cc1,9.3%,-1.0%,-2.8,7.5,0.4%,-8.7%
Nc1nc2[nH]cc(CCc3ccc(C(=O)NC(CCC(=O)O)C(=O)O)cc3)c2c(=O)[nH]1 (configuration not stated),8.6%,-3.9%,nt,nt,nt,nt
Cc1ccc(CSCCNC(=O)C2CCN(S(=O)(=O)Cc3ccccc3)CC2)cc1,nt,nt,nt,nt,1.3%,2.6%
COc1ccccc1NC(=O)Nc1nc(C(C)(C)C)cs1,26.0%,22.8%,-83.1*,38.0,0.9%,5.3%
Cc1ccc(CNC(=O)Cn2cc(C(=O)c3ccc(Cl)cc3)c(=O)c3ccc(C)nc32)cc1,nt,nt,nt,nt,-16.5%,12.6µM*
Cc1c(NC(=O)c2nn3c(C(F)(F)F)cc(-c4ccccc4)nc3c2Cl)c(=O)n(-c2ccccc2)n1C,-0.3%,-4.1%,-50.8*,2.4,3.7%,1.2%
CC(Oc1ccc(C#N)cc1)C(=O)N1CC=C(c2ccccc2)CC1 (configuration not stated),16.4µM*,?,-61.2*,6.0,?,-14.4%
CCOc1ccc2nc(NC3=NC(c4ccc(OC)cc4)CC(=O)N3)nc(C)c2c1 (configuration not stated),-7.7%,-5.6%,-103.4*,0.5,?,?
C=C1CCC[C@]2(C)C[C@H]3OC(=O)C(CN4CCCCC4CO)[C@H]3CC12 (some centres not stated),?,?,nt,5.1,-12.6%,-9.7%
CCOCCCNC(=O)/C(C#N)=C/c1ccccc1F,-1.4%,-5.6%,7.6,-2.7,1.6%,4.9%
COc1ccc(OC)c(-c2csc(NC(=O)Cc3ccccc3)n2)c1,?,18.9%,-9.6,-1.1,1.1%,14.6%
Cc1cccc(NC(=O)CN2CCN(C(=O)C(C)Oc3ccc(C#N)cc3)CC2)c1C (configuration not stated),6.8%,1.2%,0.0,14.1,1.8%,0.2%
Oc1ccc(Nc2nc(-c3ccc(O)cc3)cs2)cc1,12.6µM*,?,?,-10.1,?,-0.5%
O=C(c1c(Cl)nc2sccn12)N1CCN(c2cccc(Cl)c2)CC1,4.11µM*,2.91µM*,4.0,13.5,?,-2.1%
NC(N)=NN=C(c1ccc(F)cc1)c1ccc(C(F)(F)F)cc1,?,6.51µM*,-104.4*,5.2,?,-16.2%
Cc1cccc(OCCN2CSC(=S)N(C)C2)c1,5.8µM*,?,-96.1*,-7.9,?,-8.9%
CCOC(=O)/C(=C\c1ccc(Cl)cc1)c1nc2sc(C)c(C)c2c(=O)[nH]1,5.17µM*,?,-99.8*,-17.4,-29.0%,-28.1%
